Assay [1] can be described thus: qHTS for differential inhibitors of proliferation of Plasmodium falciparum line Dd2 (AID 1882). Note: nearly all actives have a fitted effect of over 65% in size. Note: potency is the fitted concentration of half-maximal effect. To be noted: Potency: Plasmodium falciparum Dd2 proliferation inhibition. In a few lines: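 RBC culture, 0.3% parasitemia / 2.5% Hct final; cpd added by pin tool in DMSO; 72 h, 37 C, 5% CO2; lysis buffer + SYBR Green I, o/n RT dark; FI 485/535; norm. to artemisinin 0.29 uM and DMSO.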

Assay [2] is described as follows: Quantitative high throughput screen for delayed death inhibitors of the malarial parasite plastid, 48 hour incubation (AID 488752). Note: nearly all actives have a fitted effect of over 65% in size. Note: potency is the fitted concentration of half-maximal effect. The procedure, abridged: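 Luciferase-expressing P. falciparum in RBCs, 2% Hct, 0.1% parasitemia final; RPMI 1640 + 0.5% Albumax; 48 h, 37 C, 5% CO2; luminescence readout, signal drop = growth inhibition.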
In assay [3] the target is Voltage-gated inwardly rectifying potassium channel KCNH2 (Homo sapiens) (UniProt Q12809). Kind of assay: qHTS Assay for Small Molecule Inhibitors of the Human hERG Channel Activity (AID 588834).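 Note: lower thallium flux fluorescence means stronger hERG block; nearly all actives have a fitted effect of over 50% in size.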 Note: potency is the fitted concentration of half-maximal effect. The procedure, abridged:
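Homogeneous FluxOR thallium flux assay using hERG-expressing U2OS cells (BacMam). Compound treatment about 10 minutes preceded stimulation; reduced fluorescence taken as channel block.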
On the technique in general: Quantitative high-throughput screening tests each substance at several concentrations.

A short description of assay [4]: qHTS for differential inhibitors of proliferation of Plasmodium falciparum line 7G8 (AID 1815).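 Note: parasite growth measured after three days of incubation.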 Note: potency is the fitted concentration of half-maximal effect.
Assay [5] in a line: qHTS for differential inhibitors of proliferation of Plasmodium falciparum line 3D7 (AID 1876).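 For activity, negative = inhibition: parasite growth measured after three days of culture; 0% = vehicle wells and -100% = reference inhibitor wells.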 Note: potency is the fitted concentration of half-maximal effect.
A short description of assay [6]: qHTS for differential inhibitors of proliferation of Plasmodium falciparum line HB3 (AID 1886).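 Note: parasites grown with compound for 72 h before SYBR Green readout.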 Note: potency is the fitted concentration of half-maximal effect. The note with it: Potency: Plasmodium falciparum HB3 proliferation inhibition.
Assay [7] is described as follows: qHTS Assay for Modulators of Human Peripheral Myelin Protein 22 (PMP22) Expression/Activity (AID 1967; active = well fitted curve in the direction sought with a large enough effect in the signal ratio; the % refers to the signal ratio;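 note: 0% = untreated cells and 100% end not stated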). In a few lines:
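Engineered MSC80 cells, Pmp22-promoter green and EF-alpha red luciferase reporters; 24h compound treatment at 37 °C. Concentration-response fits on green, red and ratio signals, each overlap-corrected, with %Activity normalized to untreated wells.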

Assay [8] is described as follows: qHTS for differential inhibitors of proliferation of Plasmodium falciparum line W2 (AID 1883).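 Note: parasites grown with compound for 72 h before lysis and staining.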 Note: potency is the fitted concentration of half-maximal effect. The note with it: Potency: Plasmodium falciparum W2 proliferation inhibition.
Assay [9] addresses RecQ-like DNA helicase BLM (Homo sapiens) (UniProt P54132). Kind of assay: qHTS Validation Assay for Inhibitors of Bloom's syndrome helicase (BLM) (AID 2364).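 Note: plate controls were DMSO vehicle for no effect and enzyme-free control for full effect.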 In a few lines: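 BLM 50 nM in 25 mM Tris-HCl pH 8.0, 5 mM NaCl, 2 mM MgCl2, 1 mM DTT, 0.01% Tween-20, 2.5 ug/ml poly(dI-dC); 15 min cpd preinc, RT. Start: 200 nM forked DNA + 2 mM ATP (final). TAMRA read, 2 reads 2 h apart.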

Assay [10] can be described thus: AP1 Signaling Pathway (AID 357; active = well fitted curve in either direction with a large enough effect, not every such curve was filed as active;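 note: ME-180 reporter cells stimulated with EGF at its EC50 level; % is set by controls: 0 for no effect and ±100 for the full control effect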). The procedure, abridged:
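A ratiometric CCF4 readout (405 nm excitation; 460 and 530 nm emission) quantified AP-1-driven beta-lactamase in ME-180 cells after 5 h with compound and EC50 EGF; AC50 values were derived for activators and inhibitors.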

Assay [11] concerns the target Guanine nucleotide-binding protein G(i) subunit alpha-1 (Homo sapiens) (UniProt P63096). Kind of assay: qHTS Assay for Inhibitors of RGS12 GoLoco Motif Activity (Green Fluorophore) (AID 879).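 Note: 0% = labeled peptide with Gαi1 and full inhibition = labeled peptide alone without protein; negative values mean loss of peptide binding seen as reduced polarization.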 The procedure, abridged:
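A drop in FITC polarization marked displacement of the FITC-tagged RGS12 GoLoco peptide (10 nM) from Gαi1 (50 nM). Compounds were incubated 10 min at room temperature in Tris pH 7.5 buffer containing 150 mM NaCl, 0.1 mM GDP and 0.05% NP40; unlabeled peptide titration served as control.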

Assay [12] deals with Pyruvate kinase (Leishmania mexicana) (UniProt Q27686). Kind of assay: qHTS Validation Assay for Inhibitors of Leishmania Mexicana Pyruvate Kinase (AID 945). Note: potency is the fitted concentration of half-maximal effect. In a few lines:
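Eight-point qHTS titrations in triplicate, data normalized to DMSO neutral control. Reaction: 0.2 nM LmPYK E451W mutant, 0.5 mM PEP, 0.1 mM ADP, 7 mM MgCl2, pH 7.2, one hour at room temperature; luminescent ATP detection.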

Assay [13] has as its target Pyruvate kinase PKM (Homo sapiens) (UniProt P14618). Kind of assay: qHTS Assay for Activators of Human Muscle Pyruvate Kinase (AID 954; active = well fitted curve in the direction sought with a large enough effect, not every such curve was filed as active;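 note: 0% = uninhibited enzyme and -100% = no enzyme or full thiadiazolimine inhibition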). The procedure, abridged: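 ATP production by PKM2 detected via luciferase luminescence after 1 h room-temperature reaction (0.1 nM enzyme, PEP at Km 0.5 mM, ADP 0.1 mM, pH 7.2 imidazole buffer). Inhibition scaled to no-enzyme control; activation referenced to 0.3 nM enzyme wells.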

A short description of assay [14]: qHTS for differential inhibitors of proliferation of Plasmodium falciparum line GB4 (AID 1816).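 Note: parasite growth measured after 72 h incubation.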 Note: potency is the fitted concentration of half-maximal effect. The note with it: Potency: Plasmodium falciparum GB4 proliferation inhibition.
Assay [15] has as its target Luciferin 4-monooxygenase (Photinus pyralis) (UniProt P08659). Kind of assay: Biochemical firefly luciferase enzyme assay for NPC (AID 624030).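 Note: purified P. pyralis luciferase at 10 nM with luciferin and ATP substrate; 0% = DMSO and -100% = full luciferase inhibition by PTC124 control; nearly all actives have a fitted effect of over 70% in size.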 The procedure, abridged:
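Counter-screen for direct inhibition of the luciferase enzyme by approved-drug library compounds, run at 10 nM enzyme in 50 mM Tris acetate (final). Luminescence was read within 5 min of enzyme-buffer addition and normalized to PTC124 versus DMSO (0%).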

Assay [16] deals with Ubiquitin carboxyl-terminal hydrolase 1 (Homo sapiens) (UniProt O94782). Kind of assay: Inhibitors of USP1/UAF1: Pilot qHTS (AID 504865).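 Note: rhodamine fluorescence freed from ubiquitin-rhodamine substrate followed over time; top concentration of the series differs between compounds; % is set by controls: 0 for no effect and ±100 for the full control effect; nearly all actives have a fitted effect of over 35% in size.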 In a few lines: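 Enzyme-free wells gave the negative control, while test wells held 1nM USP1/UAF1 preincubated with compound for 15 min at room temperature. Ub-Rho at 150nM final started the reaction, and fluorescence at 480/540 nm was recorded kinetically.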

A short description of assay [17]: qHTS profiling for inhibitors of Plasmodium falciparum proliferation (AID 504749).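 Note: 0% = DMSO vehicle and full inhibition = artemisinin control; nearly all actives have a fitted effect of over 60% in size.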 The note with it: P. falciparum in erythrocytes, SYBR Green DNA, 72 h, at 28.7 µM (top of the series). In a few lines: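 Fluorescence of SYBR Green-bound parasite DNA, read at 485/535 nm, served as the growth measure. Infected erythrocytes were cultured with compound 72 h; artemisinin (0.29 uM) and DMSO wells defined the normalization range.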

The structures appear in SMILES notation. Values without a mark were called inactive. Inconclusive results are not listed. Calls of active or inactive are those of the source. Unless noted, calls come from the whole dose curve; as a rule, active = well fitted curve in the direction sought with a large enough effect; inconclusive = small, poorly fitted or top-dose-only effect, or another doubt; inactive = no such curve, though single readings can be large; an effect the other way counts as inactive or inconclusive.

Chain of RecQ-like DNA helicase BLM (Homo sapiens) (P54132 whole entry, looked up): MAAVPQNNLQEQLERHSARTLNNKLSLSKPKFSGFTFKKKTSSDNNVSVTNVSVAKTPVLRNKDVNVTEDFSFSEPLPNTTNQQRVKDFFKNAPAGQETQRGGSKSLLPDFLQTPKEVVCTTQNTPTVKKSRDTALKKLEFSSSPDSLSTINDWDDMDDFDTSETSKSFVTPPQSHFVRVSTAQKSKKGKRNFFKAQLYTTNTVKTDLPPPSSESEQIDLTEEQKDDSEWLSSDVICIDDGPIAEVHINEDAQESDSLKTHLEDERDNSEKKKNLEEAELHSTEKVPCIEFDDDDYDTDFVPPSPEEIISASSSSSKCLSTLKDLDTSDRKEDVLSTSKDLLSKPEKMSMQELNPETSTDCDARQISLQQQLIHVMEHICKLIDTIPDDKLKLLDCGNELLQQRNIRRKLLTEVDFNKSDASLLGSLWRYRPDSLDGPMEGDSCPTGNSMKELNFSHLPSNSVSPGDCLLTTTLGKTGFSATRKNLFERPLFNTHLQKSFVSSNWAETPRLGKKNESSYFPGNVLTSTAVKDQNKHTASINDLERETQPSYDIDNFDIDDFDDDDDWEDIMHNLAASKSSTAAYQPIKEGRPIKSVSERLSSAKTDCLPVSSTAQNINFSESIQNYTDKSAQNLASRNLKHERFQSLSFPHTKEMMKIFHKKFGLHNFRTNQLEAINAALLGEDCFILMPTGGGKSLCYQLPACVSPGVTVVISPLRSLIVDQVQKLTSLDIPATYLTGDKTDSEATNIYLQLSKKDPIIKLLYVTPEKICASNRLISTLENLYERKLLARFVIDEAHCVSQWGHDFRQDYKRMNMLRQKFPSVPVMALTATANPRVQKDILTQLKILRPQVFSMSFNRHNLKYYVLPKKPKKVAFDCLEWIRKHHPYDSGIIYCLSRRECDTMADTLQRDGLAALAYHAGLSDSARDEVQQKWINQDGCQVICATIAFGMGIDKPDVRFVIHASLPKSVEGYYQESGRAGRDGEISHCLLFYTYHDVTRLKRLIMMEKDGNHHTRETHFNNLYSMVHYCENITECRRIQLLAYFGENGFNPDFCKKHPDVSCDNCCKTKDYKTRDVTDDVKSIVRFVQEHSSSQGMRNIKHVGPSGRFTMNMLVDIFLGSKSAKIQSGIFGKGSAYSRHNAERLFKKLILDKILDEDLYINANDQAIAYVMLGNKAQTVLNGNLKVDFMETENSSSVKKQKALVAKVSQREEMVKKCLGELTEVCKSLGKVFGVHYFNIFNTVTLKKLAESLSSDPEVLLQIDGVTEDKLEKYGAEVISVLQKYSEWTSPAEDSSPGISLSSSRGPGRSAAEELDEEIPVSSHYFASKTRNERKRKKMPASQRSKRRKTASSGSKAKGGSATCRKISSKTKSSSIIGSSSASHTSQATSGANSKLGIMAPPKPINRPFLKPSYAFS
Chain of Pyruvate kinase (Leishmania mexicana) (Q27686 2-499 E452W): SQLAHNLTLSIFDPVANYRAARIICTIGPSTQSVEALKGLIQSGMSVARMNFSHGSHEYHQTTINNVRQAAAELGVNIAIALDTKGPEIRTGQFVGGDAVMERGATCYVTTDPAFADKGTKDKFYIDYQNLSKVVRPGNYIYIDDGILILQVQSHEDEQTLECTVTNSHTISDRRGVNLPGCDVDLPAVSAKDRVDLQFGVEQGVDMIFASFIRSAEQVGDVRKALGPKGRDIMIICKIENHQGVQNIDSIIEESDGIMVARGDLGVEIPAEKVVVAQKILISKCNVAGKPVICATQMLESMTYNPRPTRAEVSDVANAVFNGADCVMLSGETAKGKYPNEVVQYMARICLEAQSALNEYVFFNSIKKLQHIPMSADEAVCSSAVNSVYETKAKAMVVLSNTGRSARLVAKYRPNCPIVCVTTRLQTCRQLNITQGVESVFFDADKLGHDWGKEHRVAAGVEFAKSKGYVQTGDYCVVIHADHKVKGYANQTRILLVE
Chain of Guanine nucleotide-binding protein G(i) subunit alpha-1 (Homo sapiens) (P63096 whole entry, looked up): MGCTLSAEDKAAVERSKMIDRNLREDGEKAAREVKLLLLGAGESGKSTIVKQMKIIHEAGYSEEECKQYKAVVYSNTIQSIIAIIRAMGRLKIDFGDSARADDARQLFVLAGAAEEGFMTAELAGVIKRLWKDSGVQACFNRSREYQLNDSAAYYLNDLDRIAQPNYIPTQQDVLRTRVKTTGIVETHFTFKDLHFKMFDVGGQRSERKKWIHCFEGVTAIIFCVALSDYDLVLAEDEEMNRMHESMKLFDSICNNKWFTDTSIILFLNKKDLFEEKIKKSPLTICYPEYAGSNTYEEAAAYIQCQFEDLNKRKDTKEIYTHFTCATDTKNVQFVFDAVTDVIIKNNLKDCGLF
Chain of Voltage-gated inwardly rectifying potassium channel KCNH2 (Homo sapiens) (Q12809 whole entry, looked up): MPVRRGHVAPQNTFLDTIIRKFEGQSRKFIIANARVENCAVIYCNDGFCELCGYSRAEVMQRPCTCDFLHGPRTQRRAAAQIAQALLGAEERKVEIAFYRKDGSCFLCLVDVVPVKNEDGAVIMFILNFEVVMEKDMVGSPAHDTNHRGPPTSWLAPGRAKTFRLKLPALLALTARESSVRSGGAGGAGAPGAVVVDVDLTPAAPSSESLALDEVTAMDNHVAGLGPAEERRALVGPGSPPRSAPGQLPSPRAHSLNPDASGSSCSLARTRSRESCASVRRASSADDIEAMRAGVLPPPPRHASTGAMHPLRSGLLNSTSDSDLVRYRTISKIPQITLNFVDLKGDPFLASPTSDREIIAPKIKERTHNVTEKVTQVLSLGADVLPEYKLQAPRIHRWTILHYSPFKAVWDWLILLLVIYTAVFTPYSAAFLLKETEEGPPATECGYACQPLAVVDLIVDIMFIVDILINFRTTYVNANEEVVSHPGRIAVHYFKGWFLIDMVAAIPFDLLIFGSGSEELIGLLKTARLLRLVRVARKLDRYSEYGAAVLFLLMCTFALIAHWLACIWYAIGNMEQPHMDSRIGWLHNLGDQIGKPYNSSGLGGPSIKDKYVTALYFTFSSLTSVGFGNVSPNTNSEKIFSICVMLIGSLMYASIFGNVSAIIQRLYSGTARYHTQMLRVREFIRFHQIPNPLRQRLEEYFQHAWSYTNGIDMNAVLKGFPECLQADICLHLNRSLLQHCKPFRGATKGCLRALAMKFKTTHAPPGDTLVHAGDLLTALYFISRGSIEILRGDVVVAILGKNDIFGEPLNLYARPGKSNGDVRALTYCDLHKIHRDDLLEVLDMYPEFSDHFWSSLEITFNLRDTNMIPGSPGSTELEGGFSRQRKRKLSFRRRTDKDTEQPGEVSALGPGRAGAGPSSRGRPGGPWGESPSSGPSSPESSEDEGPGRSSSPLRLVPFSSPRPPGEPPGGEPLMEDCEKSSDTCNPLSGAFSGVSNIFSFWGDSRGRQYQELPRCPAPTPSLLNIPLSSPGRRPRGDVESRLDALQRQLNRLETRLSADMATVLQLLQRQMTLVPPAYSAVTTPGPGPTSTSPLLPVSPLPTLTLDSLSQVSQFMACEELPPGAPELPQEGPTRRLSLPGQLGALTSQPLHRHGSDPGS
Chain of Luciferin 4-monooxygenase (Photinus pyralis) (P08659 whole entry, looked up): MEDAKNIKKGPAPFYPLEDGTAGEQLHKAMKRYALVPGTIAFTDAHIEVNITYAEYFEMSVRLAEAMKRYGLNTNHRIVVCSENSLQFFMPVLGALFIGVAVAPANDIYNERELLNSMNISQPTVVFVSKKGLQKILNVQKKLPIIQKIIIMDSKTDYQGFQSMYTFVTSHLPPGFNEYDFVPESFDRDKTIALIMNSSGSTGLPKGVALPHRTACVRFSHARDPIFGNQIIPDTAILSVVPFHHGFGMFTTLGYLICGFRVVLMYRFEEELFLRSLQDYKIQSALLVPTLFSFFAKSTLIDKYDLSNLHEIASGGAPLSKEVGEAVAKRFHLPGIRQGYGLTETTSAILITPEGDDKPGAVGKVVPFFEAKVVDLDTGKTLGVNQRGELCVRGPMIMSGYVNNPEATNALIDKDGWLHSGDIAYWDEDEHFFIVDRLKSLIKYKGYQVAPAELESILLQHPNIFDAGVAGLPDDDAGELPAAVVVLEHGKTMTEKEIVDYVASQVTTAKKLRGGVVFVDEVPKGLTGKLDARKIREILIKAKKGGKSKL
Chain of Pyruvate kinase PKM (Homo sapiens) (P14618 whole entry, looked up): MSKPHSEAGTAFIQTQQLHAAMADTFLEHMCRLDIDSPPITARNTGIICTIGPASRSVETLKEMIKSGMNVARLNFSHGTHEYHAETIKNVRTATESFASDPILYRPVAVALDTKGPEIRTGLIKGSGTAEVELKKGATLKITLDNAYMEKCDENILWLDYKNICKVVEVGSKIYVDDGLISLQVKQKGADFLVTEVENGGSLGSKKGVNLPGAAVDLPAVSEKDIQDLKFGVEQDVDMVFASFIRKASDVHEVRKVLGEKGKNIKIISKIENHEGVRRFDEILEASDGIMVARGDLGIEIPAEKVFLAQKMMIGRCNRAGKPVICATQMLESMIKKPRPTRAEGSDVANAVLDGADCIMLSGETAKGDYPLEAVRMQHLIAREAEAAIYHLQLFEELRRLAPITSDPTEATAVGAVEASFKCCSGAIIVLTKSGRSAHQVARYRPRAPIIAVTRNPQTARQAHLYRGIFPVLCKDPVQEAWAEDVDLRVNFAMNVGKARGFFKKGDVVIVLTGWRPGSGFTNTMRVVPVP

For the compound `N#CC(=Cc1ccc(O)c(O)c1)C(N)=S`, the Potency result in [1], in assay [2] and in assay [3] was “inactive” in each case.

As to `CCN1C[C@]2(C)CC[C@H](O)[C@@]34[C@@H]5C[C@@H]6[C@@H](OC)C[C@@](O)(C5[C@H]6O)[C@@H](C[C@@H]23)[C@@H]14`, the Potency result in assay [4], in assay [5], in assay [1], in assay [6] and in assay [3] was “inactive” in each case. The compound was classed as inactive in assay [7].

For `CN1C[C@@H](CS(=O)(=O)N(C)C)C[C@@H]2c3cccc4c3c(cn4C)C[C@H]21`, the Potency is 3.98 µM (active) in assay [5] and 3.55 µM (active) in assay [8]. Besides, the compound was called inactive in assay [9]. Also, the Potency result in [3] was “inactive”.

For the compound `COc1cc(C=C(C#N)C#N)cc(O)c1O`, the outcome in assay [10], in assay [11] and in assay [13] was inactive. Further, the Potency entry in assay [12] and in assay [3] was “inactive” each time. Also, the figures for the Potency in assay [14] and in [8] were 12.6 µM (active) and 10 µM (active), respectively.

Consider `CCN(CC)C(=O)N[C@@H]1C[C@@H]2c3cccc4[nH]cc(c34)C[C@H]2N(C)C1`, for which the Potency was 5.62 µM (active) in assay [4]; 6.31 µM (active) in assay [14]; 0.398 µM (active) in [5]; 0.891 µM (active) in [8]; 0.891 µM (active) in [6]. The Potency result in assay [15] was “inactive”.

As for `CCCN1CCCC(c2cccc(O)c2)C1` (stereo not given), the Potency is 8.91 µM (active) in [4], 12.6 µM (active) in assay [14] and 8.91 µM (active) in assay [8]. In addition, the Potency entry in assay [5], in assay [6], in assay [2] and in assay [3] was “inactive” in each case. The call in assay [7] and in assay [9] was inactive.

Consider `COC(=O)C(N)CCCN=C(N)N[N+](=O)[O-]` (stereo not given), for which the Potency result in assay [4], in assay [14], in assay [5], in [1], in assay [8] and in assay [6] was “inactive” throughout. Also, the Potency entry in [2] and in [3] was “inactive” each time. Moreover, the result in [7] was inactive.

Consider `COc1ccc2c3c1O[C@H]1C(=O)CC[C@@]4(O)C(C2)N(CC2CC2)CCC314` (stereo not given in full), for which the Potency entry in assay [5], in assay [6] and in [2] was “inactive” throughout. The Potency in [8] is 11.2 µM (active). In addition, the call in [7] was inactive.

As to `COc1cc(C[C@@H](C)N)c(OC)cc1I`, the Potency in [14] is 12.6 µM (active); in assay [1], 7.08 µM (active); in assay [8], 3.98 µM (active). In addition, the Potency entry in assay [5], in [6], in assay [2] and in [3] was “inactive” throughout. In assay [9], the result was inactive.

For `CCCC[N+]1(C)C2CC(OC(=O)C(CO)c3ccccc3)CC1C1OC12` (stereo not given), the Potency entry in [4], in assay [14], in assay [1], in assay [6], in assay [2] and in assay [16] was “inactive” each time. Moreover, the Potency result in assay [3] and in assay [15] was “inactive” each time. Besides, the activity, negative = inhibition in assay [17] (parasite line A) is -8.81%; in assay [17] (parasite line B), -5.62%.

Turning to `C=CCN1CC[C@@]2(C)c3cc(O)ccc3CC1[C@@H]2C`, the values for the Potency in [4], in assay [14] and in assay [8] were 7.94 µM (active), 12.6 µM (active) and 6.31 µM (active), respectively. Also, the outcome in assay [7] and in assay [9] was inactive. In addition, the Potency result in [2] and in [3] was “inactive” in each case.

For the compound `COc1ccc2c(c1O)-c1cccc3c1C(C2)N(C)CC3` (stereo not given), the Potency in [4] is 8.91 µM (active); in assay [14] it was 8.91 µM (active); in assay [5] it was 10 µM (active); in assay [1], 11.2 µM (active); in assay [8], 7.94 µM (active); in assay [6] it was 12.6 µM (active). For the same compound, the call in assay [9] was inactive.

For `CN1CCC23CCCC[C@H]2C1Cc1ccc(O)cc13` (stereo not given in full), the Potency in assay [4] was 6.31 µM (active); in [1], 5.01 µM (active); in assay [8], 1.58 µM (active). Moreover, the Potency entry in assay [5], in [6] and in assay [2] was “inactive” each time. Further, the compound was classed as inactive in [7].

With `C[C@H]1OC[C@@H](C[N+](C)(C)C)O1`, the result in assay [10], in assay [11], in assay [13], in assay [7] and in [9] was inactive. Further, the Potency result in assay [12], in [4], in assay [14], in [5], in [1] and in [8] was “inactive” each time. Also, the Potency entry in [6], in assay [2] and in assay [3] was “inactive” throughout.

As to `CCNC(=O)[C@H]1O[C@@H](n2cnc3c(N)ncnc32)[C@H](O)[C@H]1O`, the Potency entry in assay [4], in [14], in assay [5], in [1], in assay [8] and in [6] was “inactive” throughout. Also, the Potency result in assay [2] and in assay [3] was “inactive” in each case. Further, the compound was called inactive in [7].

`Oc1ccc2c3c1O[C@H]1[C@@H](O)CC[C@@]4(O)C(C2)N(CC2CCC2)CCC314` (stereo not given in full): the Potency result in assay [4], in [5], in assay [1], in assay [6], in assay [16] and in [15] was “inactive” throughout. In addition, the compound was called inactive in assay [7] and in assay [9]. For the same compound, the Potency in assay [3] was 5.01 µM (active). Also, the activity, negative = inhibition in [17] (parasite line A) was 12%; in assay [17] (parasite line B), 0.575%.

With `CCCN(CCC)C(=O)Cc1c(-c2ccc(Cl)cc2)nc2c(Cl)cc(Cl)cn12`, the call in assay [10], in assay [11], in assay [13] and in [7] was inactive. Further, the Potency result in [12], in assay [6], in [2] and in [3] was “inactive” in each case.

As to `NNCc1cccc(O)c1`, the compound was classed as inactive in assay [10], in assay [11] and in assay [13]. In addition, the Potency in [12] is 10 µM (active); in [4], 12.6 µM (active); in assay [5], 12.6 µM (active); in assay [8], 12.6 µM (active); in assay [6], 14.1 µM (active); in assay [2], 7.38 µM (active). Moreover, in [3], the Potency entry was “inactive”.

For the origin of these results see PubChem BioAssay (NCATS).
